According to the supplement of paper PMC3334620:
The full ranking holds about 33,000 sequences; the median of “E-score (-0.5 to 0.5)” is about -0.016, and the highest 2% start at about 0.32. This excerpt belongs to a sample that is enriched for the highest values.

target: T1, Stp1 (UniProt B3LFK1); assay: PBM E-score (8-mer binding enrichment) (E-score (-0.5 to 0.5)); higher = stronger / more preferred TF binding; conditions: protein concentration: 200 nM; construct: GST-full length
T1 sequence: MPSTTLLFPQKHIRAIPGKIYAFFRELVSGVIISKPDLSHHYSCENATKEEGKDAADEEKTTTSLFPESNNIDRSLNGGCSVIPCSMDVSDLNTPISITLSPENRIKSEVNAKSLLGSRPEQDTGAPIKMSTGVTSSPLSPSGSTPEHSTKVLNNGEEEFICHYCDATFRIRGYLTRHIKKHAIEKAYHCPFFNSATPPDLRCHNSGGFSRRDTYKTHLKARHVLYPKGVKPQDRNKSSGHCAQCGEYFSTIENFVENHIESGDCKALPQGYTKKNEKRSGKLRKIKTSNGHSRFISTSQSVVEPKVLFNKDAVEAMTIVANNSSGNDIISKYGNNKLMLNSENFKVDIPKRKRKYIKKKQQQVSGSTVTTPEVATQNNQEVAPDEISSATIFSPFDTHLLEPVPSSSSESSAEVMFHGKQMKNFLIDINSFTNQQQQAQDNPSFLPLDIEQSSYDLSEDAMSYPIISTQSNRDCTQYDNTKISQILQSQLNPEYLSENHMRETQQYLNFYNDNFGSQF
Method: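 Universal 'all 10-mer' protein binding microarrays (Agilent AMADID 015681) probed with GST-tagged S. cerevisiae TFs (full-length or DBD) made by in vitro transcription/translation (PURExpress), about 100-200 nM. Bound TF was detected with fluorescent anti-GST. Each ungapped 8-mer (which stands for itself and its reverse complement) is scored by the PBM enrichment score (E-score), a modified Wilcoxon-Mann-Whitney statistic from -0.5 to +0.5, computed with the Universal PBM Analysis Suite. Scale: above 0.35 generally sequence-specific binding.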

Sequence	PBM E-score
CAAAAGCC	0.121
AACGGCGC	0.477
CCCCGTGA	-0.14
GACACGGC	0.479
AGGGCGCC	0.343
GCTACTGA	-0.0112
CAAGCGCG	0.124
CAAGGCGC	0.4
AGGCACAC	0.0169
CGATAATC	-0.128
GTATATTA	0.159
AAGCGGCA	0.455
TCCGGCGA	0.1
ATACGCCG	0.381
ATGTGCCG	0.377
AGGGCACG	0.302
GCGCCCCC	-0.129
AGGCACTC	0.139
CGCATCGA	0.0903
TTTATAAA	0.376
ACGCGTGC	0.191
CATGATCG	-0.0196
ATGCCGGC	0.0928
AGGGCTAG	-0.207
CGGTATGC	-0.0255

Sequence	PBM E-score
AAAACAAA	0.128
CCGGCGCA	0.121
GCTCAGAA	0.00512
ACGAGGCA	0.37
GTGCCGAA	0.322
CTGACCAG	-0.136
GCCGTGAA	0.361
CGATGATC	-0.0137
AATGTGCG	0.18
CTTAAATC	0.0764
CGGACGGC	0.442
CGGCTCTC	0.334
CGCCGCCG	0.402
GGGGGCAC	-0.266
CGGCTTAA	0.318
AAAGGTAC	-0.00049
AAACGGAG	0.18
CAACGCCC	0.0959
AGAGCTAT	-0.179
TACACGCA	-0.204
CGGCGTAG	0.335
AAACCTCA	-0.0665
CTAAGAGC	-0.0921
ACCACGGA	-0.0752
TGTGCCAA	0.117

Sequence	PBM E-score
GGGCATGA	-0.0369
CGCCTTCC	0.206
CCAAGGCC	0.171
GATTAGGC	0.02
CAGACGGG	-0.242
CTTGCCGC	0.309
AGGCAAAC	0.118
AGCGGCTC	0.388
AATTACTC	0.144
AGCCGCAG	0.258
CGCGTCCG	-0.0671
CAAGTAAC	0.0497
AACGCCCA	0.122
CGCCGAAC	0.347
AGCTGCAC	-0.111
GCGCCTGA	0.16
AGTTGACC	-0.0773
AAGGGCGG	-0.0196
CTGGAGGC	-0.0215
CAAGTGAA	0.00842
CGTACGGA	0.302
CCCACGGA	0.00496
TAAAGTGA	0.135
GCGCCTCA	0.401
GAGGCCAA	-0.164

Sequence	PBM E-score
ATATCTAA	0.0738
GTGGCACA	0.125
CTTTCTCC	-0.244
GCAACGGA	0.228
CTGGGGGA	-0.35
AGGCGACT	0.0881
ACGCACGA	0.237
ACGGCAAC	0.455
GCCGCTTA	0.39
ATCCGCGG	0.13
AAGGGATA	-0.00219
CGGCTTCC	0.211
ATGCCCTA	0.168
AATGCCTC	0.308
ACGGCATC	0.48
CACGCACG	0.203
CTATATAG	-0.0268
CTGCCGCA	0.347
CCCGTGGA	-0.0712
AGGCTCCA	-0.0273
CTGAAGGC	-0.14
CGTACGGC	0.482
ACGCGCCC	0.289
AGGGCGCA	0.205
CCGCACCG	0.288

Sequence	PBM E-score
TAAGGCGA	0.315
ATCGCCGG	0.192
CGCGCCGC	0.483
TGACCGCA	0.025
CGATGCCG	0.415
AATGCGGG	0.174
ACAAAAGT	0.0775
CAACACGA	0.0474
CTATGCAA	-0.0966
AAGGCAAT	0.253
CAGGCACA	-0.259
TGAGGCAA	0.234
CCCCGTTC	-0.235
TGGGCACA	0.135
GGCCGCAC	0.289
CAGCTCTC	-0.325
TCTCCGCA	-0.0488
AGTATTGA	0.0696
ACTCGGCA	0.324
CGACGGCG	0.353
CAGTAACG	0.0111
CATTGGAC	-0.155
ACGCCGAC	0.204
AAGTGCCG	0.453
GAGACGGC	0.411

Sequence	PBM E-score
ACGGCCGC	0.406
AGCCGCCA	-0.122
CGGCACCA	0.462
AGCCGTAC	0.432
ACTAAGGA	-0.105
AACCGCAC	0.0401
CTTGATCC	0.0811
CCCGGCGA	-0.0779
ATTCCGCA	0.0903
CCCTACAG	-0.178
GGCACGAC	0.208
ACGGCGTG	0.455
ATCTCCTA	-0.214
TGGGGCAA	-0.00868
AGCCCCTG	-0.353
GAGGCCCC	-0.125
CGCGGTGA	0.0941
AGGCGTTA	0.236
AAGGCACT	0.323
ATAGAAAT	0.197
ATTGCCCG	-0.0444
GCACGAAA	0.326
ACCCGAGA	-0.282
GGGCAGCA	-0.122
AGCGCCTG	-0.0292

Sequence	PBM E-score
ATATATAT	0.303
AATGGCAC	0.275
ACCGGCAC	0.301
GCCGTGCA	0.478
GGAATTGA	0.0238
CCCGCGGG	0.104
ATGGCTAG	0.0312
CGCCTCGA	0.205
ACAAGCGT	-0.135
ATGGTAAA	0.0118
AGAAAGGC	0.206
CGGCCGCA	0.325
AACGAGTT	-0.18
ACAAGGCC	-0.026
AAAATGCA	-0.0731
CCGCGTAG	0.25
CTTTTAGA	0.0884
AAGCGGCC	0.282
GGCCGTGA	0.126
AGGCGCTC	0.137
CGCGCCGA	0.362
ACAAGGGA	-0.144
CACCGCTC	-0.0467
AGCGAAAG	-0.138
GGGCAAAA	0.142

Sequence	PBM E-score
ATGGCGCG	0.196
CGCAAAGC	0.126
CAGCATCC	-0.252
AGGCTCAA	0.0744
CCAGGCGG	-0.0554
CGAGAAGC	-0.112
GGGGACGA	-0.249
CAGGGGGG	-0.469
GCCGCGAA	0.159
ACCTAGCC	-0.186
AGAGTGTC	0.0784
CGGGTGGA	-0.162
AAACGGCC	0.368
AGGAGAAT	-0.17
GCCGTCCC	0.378
TGCCTCAA	-0.019
CTGCCGCC	0.226
ACACACTG	-0.0947
GAGACGGA	0.065
CCGCGGAA	0.183
ACCGTATA	-0.0953
ACCCGTAC	0.0646
CATGCGGG	0.0548
CGGCCGGA	-0.15
GAGGGTAA	-0.0792

Sequence	PBM E-score
AACCGTGC	0.26
AACGGCTG	0.0994
CAGCGCCA	0.0346
AAGAGCCA	0.103
TAGTGCAA	0.0577
ATGCGGCG	0.485
CAGAGGTA	0.062
CCCCCTAG	-0.354
CACCTTTA	-0.0604
ATGCAGGA	-0.258
CCTACCTA	-0.0899
CCACGCCC	-0.188
ATGCCTCG	0.412
CGAGCCTA	-0.0212
ACCGTCCC	-0.184
CGATGCCC	0.0311
GAAGGCGA	0.129
CCGTACGC	0.327
CGCGCGCA	0.272
AGGCGGAA	0.0802
TGGCAAAA	0.292
CCGTATGA	0.337
AGGCGCAG	0.188
AGTACGGG	-0.156
GCCACGGA	0.163

Sequence	PBM E-score
GACAACAA	0.0779
CCGGCAGC	-0.063
AAGCGCTT	0.0783
ACCAGGGT	-0.398
CGGCCGTA	0.37
GTGAAGTA	-0.0855
ACTTCTGC	0.0768
AGCATCGA	-0.0592
AGATGAGG	-0.192
TCAATGAA	0.0662
GATGCGCC	0.194
GATGCCGA	0.29
CCACGGCA	0.46
AGTGAACC	0.00324
ATAAGCCG	0.0578
ACGAGCCA	-0.0521
GAGGCGGA	-0.00688
ACCGCAAC	-0.0924
CCCTAGGA	-0.314
CCGTGCCC	0.365
ACACACGA	0.135
ACCAGATG	-0.146
ACCGCTCC	-0.223
AAATTTCT	-0.0455
CATAGACA	0.0911

Sequence	PBM E-score
ACGCCTCG	0.381
GAAATTTC	-0.153
CCACTGGA	-0.241
CAGTACGC	-0.111
TGGCGTAA	0.0095
TGGTTACA	-0.0623
AGCACGGG	0.14
GGCATTAC	0.364
GCCGTGCC	0.487
AGTCTCCC	-0.272
GGGCGGCA	0.356
TAAATCAA	0.0833
AACACTTA	0.0357
CTCACGGA	0.0462
ACCTTTCT	-0.0776
ACCGTGCC	0.313
AACTGAGC	-0.0352
GGCCCGTA	-0.0728
AAGGCAAC	0.274
CTCTGGGC	-0.215
CTGGCGCC	0.314
AGGCATAG	0.15
CGAGGGCG	-0.052
CACAGCCC	-0.172
CAGCGATG	-0.0761

Sequence	PBM E-score
CCTAACAG	0.121
AGCGGCCT	0.0372
AAAGGATT	-0.109
GAACTGAC	0.0623
AGTTCATG	0.0464
ATTCCTCA	0.0196
CGAGCTAG	-0.0273
AGCCTTGA	-0.0777
AAAACGGC	0.403
AAACGGGT	0.188
ATTAGATA	0.11
CCGGCAAA	0.116
CGGCGATA	0.395
CAGGGCAA	0.0617
TATGCGGA	0.207
GACGGGGC	0.143
AGCCGCCG	0.361
TCGTATAA	0.136
GCTTCATA	0.0285
CTCTGGTA	-0.177
CCAAGGCG	0.341
ACTCTCAG	0.0178
CAAGCCCA	-0.0787
ACGGCAAG	0.369
ATTTCGCA	0.111

Sequence	PBM E-score
ACAGCGCC	0.249
AGAGCTTG	-0.106
ACTATACC	-0.017
ACTTAGGC	-0.0486
CCCCGTAG	-0.0863
AGTGCCCA	0.0772
AGGCAACA	0.143
AACGCCCC	0.213
CAAATGCC	0.227
CTGCGAAG	-0.175
GGACTACC	-0.286
TCATGGCA	-0.00249
AACGGCGG	0.378
CCACACTA	0.127
CACAAGCA	-0.0847
CCAACTAG	-0.0642
CATGTGGC	0.32
CGGCGGCC	0.214
CAGTGCCG	0.453
AAGTCTGT	-0.193
ATGTCCTC	-0.113
GCGCGGGA	0.163
AAGCAGGC	-0.277
TGGGACAA	-0.23
CGCGCGCC	0.403

Sequence	PBM E-score
CATGCGGC	0.459
ACTTTACG	0.0861
AGGCATGC	0.144
CCGCGCGC	0.381
CGGCAATC	0.332
CACGCGGA	0.294
GCCGTGTA	0.473
CGGCAACG	0.368
CACCGCAA	0.0442
AACGGGCT	-0.293
CGCCATGC	0.226
CCGGCACA	0.106
AGGTAGCG	-0.105
GGGCACTA	0.23
ATCTGCTC	-0.272
CGAACGTA	-0.0114
ATAGGCGA	-0.0945
AACCATTA	0.123
ACAGTCGG	-0.0418
